Assay outcomes deposited in PubChem BioAssay by The Scripps Research Institute Molecular Screening Center.
HGIII-sPLA2 inh: Inhibits HGIII-sPLA2 liposome hydrolysis, primary screen; AID 743126; inhibition, % at 12.2 µM; hit rate 0.56% among 370,000; QFRET BODIPY PC-A2 liposome hydrolysis, fluorescence; Q9NZ20;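 active = inhibition above mean plus 3 SD of compounds lying within the high and low control bounds, cut at about 19% in these data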;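 note: 0% = median of test compound wells and 100% = no enzyme DMSO wells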
PLC-gamma1 inh: blocks human PLC-gamma1 enzyme activity | P19174 | purified PLC-gamma1, fluorogenic substrate, fluorescence | inhibition, % at 12.2 µM | hit rate 0.84% among 370,000; in the data active = inhibition above about 9.5%
proKLK7 act: activates the human kallikrein-7 zymogen; P49862; purified proKLK7, EDANS-DABCYL substrate fluorescence; 100% is mature enzyme control, 0% vehicle; activation, % at 7 µM; hit rate 0.9% among 370,000;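 active = activation above the mean of all tested compounds plus 3 SD, computed per campaign excluding outliers beyond control limits, cut at about 13% in these data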
ADAM10 inh: ADAM10 inhibition, QFRET primary screen; inhibition, % at 7 µM; recombinant ADAM10, EDANS/DABCYL FRET peptide cleavage, 3 h; hit rate 0.62% among 370,000; O14672;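 active = inhibition above a per-campaign cutoff equal to the mean of compounds falling between control-based bounds plus 3 SD, cut at about 20% in these data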;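 note: 0% = DMSO wells while the 100% control is not disclosed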
PLCb3 inh: blocks human PLC-beta3 enzyme activity; Q01970; Purified PLC-beta3, fluorogenic substrate, fluorescence; inhibition, % at 12.2 µM; hit rate 0.18% among 370,000; AID 720704;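 note: 0% = median of compound wells on plate and 100% = full blocker control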
ADAM17 inh: inhibitors of human ADAM17; P78536; recombinant ADAM17, EDANS/DABCYL FRET peptide cleavage; inhibition, % at 6.95 µM; hit rate 0.83% among 370,000;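 active = inhibition above the mean of compounds lying between control limits plus 3 SD, set per campaign, cut at about 8.5% in these data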;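 note: 0% = DMSO-only wells as the low control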
Target sequence (P78536 215-824 limits assumed): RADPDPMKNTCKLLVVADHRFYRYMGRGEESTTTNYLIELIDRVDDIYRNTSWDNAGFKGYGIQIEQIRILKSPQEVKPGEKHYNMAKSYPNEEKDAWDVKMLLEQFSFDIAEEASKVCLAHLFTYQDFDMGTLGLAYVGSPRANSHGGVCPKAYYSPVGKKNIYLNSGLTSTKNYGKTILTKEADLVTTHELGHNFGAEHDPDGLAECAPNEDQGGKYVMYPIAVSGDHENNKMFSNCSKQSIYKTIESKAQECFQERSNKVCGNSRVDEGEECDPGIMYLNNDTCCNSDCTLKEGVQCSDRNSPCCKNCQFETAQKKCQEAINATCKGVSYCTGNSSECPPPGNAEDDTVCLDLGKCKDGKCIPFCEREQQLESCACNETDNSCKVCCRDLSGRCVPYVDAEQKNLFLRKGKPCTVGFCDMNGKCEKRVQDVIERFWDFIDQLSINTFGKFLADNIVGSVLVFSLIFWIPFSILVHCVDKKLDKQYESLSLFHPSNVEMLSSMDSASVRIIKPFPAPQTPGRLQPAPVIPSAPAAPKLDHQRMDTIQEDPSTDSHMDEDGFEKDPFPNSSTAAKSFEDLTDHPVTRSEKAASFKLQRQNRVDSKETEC
PLCg1 ctr: inhibits human PLC-gamma1 in PLC-beta3 counter-screen | inhibition, % at 12.3 µM | shares compounds with PLC-gamma1 inh | AID 743258 | hit rate 3.1% among 3,300 | purified PLC-gamma1, fluorogenic substrate, fluorescence; in the data active = inhibition above about 9.5%
PLCb3 confirm: confirmation of human PLC-beta3 inhibitors. purified PLC-beta3, fluorogenic substrate fluorescence. inhibition, % at 12.3 µM. AID 743261. hit rate 1% among 3,300. shares compounds with PLC-gamma1 inh
Numbers without * were called inactive. Shown are actives, neighbours in structure and some others; about 3.4% of the full set was active somewhere. Cut-off read from the data, not from the text of the source, unless noted: active = inhibition above about 11%; inactive = the rest.

`Cc1ccc(-n2nc3c(c2NC(=O)c2ccc4c(c2)OCO4)CS(=O)C3)cc1` (stereo unspecified) gave HGIII-sPLA2 inh -2, PLC-gamma1 inh 11*, proKLK7 act -1, ADAM10 inh 5, PLCb3 inh 6, ADAM17 inh -1, PLCg1 ctr -3 and PLCb3 confirm 3.
Cc1cc(C(=O)N2CCC2(C)C(=O)Nc2ccc3[nH]ncc3c2)nn1C (stereo unspecified) was read as HGIII-sPLA2 inh -1, PLC-gamma1 inh 3, proKLK7 act 0, ADAM10 inh -11, PLCb3 inh 15*, ADAM17 inh 4, PLCg1 ctr -7 and PLCb3 confirm -5.
For CC(C)(C)n1nnnc1C(c1ccccc1)N1CCN(C(=O)C2CCCO2)CC1 (stereo unspecified) the results were HGIII-sPLA2 inh 10, PLC-gamma1 inh 9.9*, proKLK7 act 1, ADAM10 inh 6, PLCb3 inh 4, ADAM17 inh 2, PLCg1 ctr -6 and PLCb3 confirm 2.
For COC(=O)[C@]12C[C@H](CC(=O)NCc3ccc(C)o3)C(=O)N(CCC3=CCCCC3)C1=C[C@H](C1CCCC1)O[C@@H]2C the results were HGIII-sPLA2 inh -15, PLC-gamma1 inh -2, proKLK7 act 0, ADAM10 inh -3, PLCb3 inh -1 and ADAM17 inh -5.
Screening CN1C(=O)c2cc(NS(C)(=O)=O)ccc2OC[C@H]2O[C@@H](CC(=O)NCc3ccc(-c4ccccc4)cc3)CC[C@@H]21 returned HGIII-sPLA2 inh -25, PLC-gamma1 inh 8, proKLK7 act 0, ADAM10 inh 9, PLCb3 inh 2 and ADAM17 inh -12.
O=C(/C=C/c1cccc([N+](=O)[O-])c1)NCc1cccnc1 was read as HGIII-sPLA2 inh 3, PLC-gamma1 inh 3, proKLK7 act 0, ADAM10 inh 9, PLCb3 inh 11*, ADAM17 inh 3, PLCg1 ctr -6 and PLCb3 confirm 0.
COc1ccccc1NS(=O)(=O)c1ccc(N/N=C(\C)C(C)C)c([N+](=O)[O-])c1 was read as HGIII-sPLA2 inh -8, PLC-gamma1 inh 9.9*, proKLK7 act 0, ADAM10 inh 16, PLCb3 inh 13*, ADAM17 inh 6, PLCg1 ctr 8 and PLCb3 confirm 3.
`CCCOc1ccc(C(=O)NNC(=S)NC(C)=O)cc1` gave HGIII-sPLA2 inh 9, PLC-gamma1 inh -1, proKLK7 act 0, ADAM10 inh 3, PLCb3 inh 0 and ADAM17 inh 1.
CCOC(=O)c1ccc(NC(=O)c2ccccc2)cc1 was read as HGIII-sPLA2 inh 7, PLC-gamma1 inh 4, proKLK7 act 0, ADAM10 inh 0, PLCb3 inh 0 and ADAM17 inh -2.
`Cc1ccc(-c2csc(NC(=O)CSc3nc(C)cs3)n2)cc1` gave HGIII-sPLA2 inh -12, PLC-gamma1 inh -2, proKLK7 act 0, ADAM10 inh 6, PLCb3 inh -3 and ADAM17 inh 4.
C=C(C)CSc1nnc(-c2cc(-c3ccccc3)n[nH]2)n1N was read as HGIII-sPLA2 inh -1, PLC-gamma1 inh -2, proKLK7 act -1, ADAM10 inh -2, PLCb3 inh 0 and ADAM17 inh 0.
For CN(C)c1ccc(S(=O)(=O)N2CCCCC2)cc1NC(=O)CN1C(=O)NC2(CCCC2)C1=O the results were HGIII-sPLA2 inh 2, PLC-gamma1 inh 1, proKLK7 act 0, ADAM10 inh 0, PLCb3 inh -4 and ADAM17 inh 0.
`CNc1ncnc2c1ncn2[C@H]1CN(Cc2ccco2)C[C@@H](CO)O1` gave HGIII-sPLA2 inh 4, PLC-gamma1 inh -1, proKLK7 act 0, ADAM10 inh -12, PLCb3 inh 2 and ADAM17 inh -2.
Screening COc1ccc(C(=O)N[C@H](C(=O)NCC2CCCCC2)C(C)C)cc1 returned HGIII-sPLA2 inh 1, PLC-gamma1 inh 12*, proKLK7 act 0, ADAM10 inh 1, PLCb3 inh 2, ADAM17 inh 0, PLCg1 ctr -12 and PLCb3 confirm -10.
For Cc1ccc(C(=O)Oc2coc(CSc3ncccn3)cc2=O)cc1[N+](=O)[O-] the results were HGIII-sPLA2 inh 7, PLC-gamma1 inh 6, ADAM10 inh 14, PLCb3 inh 6 and ADAM17 inh 1.
`CCCN(CC1CC1)S(=O)(=O)c1ccc(S(N)(=O)=O)cc1` gave HGIII-sPLA2 inh 16, PLC-gamma1 inh 12*, proKLK7 act 0, ADAM10 inh -11, PLCb3 inh -3, ADAM17 inh -4, PLCg1 ctr -4 and PLCb3 confirm -6.
Screening O=C(NCC1CCCO1)C(c1cccnc1)N(C(=O)Cc1cccs1)c1cccnc1 (stereo unspecified) returned HGIII-sPLA2 inh 8, PLC-gamma1 inh 11*, proKLK7 act 0, ADAM10 inh 7, PLCb3 inh 13*, ADAM17 inh 7, PLCg1 ctr -9 and PLCb3 confirm -4.
Screening Cc1ccc(C(NC(=O)c2cccc(S(=O)(=O)N3CCN(C)CC3)c2)c2ccccc2)cc1 (stereo unspecified) returned HGIII-sPLA2 inh -34, PLC-gamma1 inh 10*, proKLK7 act 0, ADAM10 inh -4, PLCb3 inh 6, ADAM17 inh 5, PLCg1 ctr 1 and PLCb3 confirm 4.
For CN(C)N1C(=O)CC(NNC(=O)c2ccncc2)C1=O (stereo unspecified) the results were HGIII-sPLA2 inh 1, PLC-gamma1 inh 10*, proKLK7 act 0, ADAM10 inh 11, PLCb3 inh 3, ADAM17 inh 8, PLCg1 ctr -6 and PLCb3 confirm 2.
Screening O=C1CCCc2nc3c(cc21)C(O)Oc1c-3ccc2ccccc12 (stereo unspecified) returned HGIII-sPLA2 inh -6, PLC-gamma1 inh -323, proKLK7 act -2, ADAM10 inh -25, PLCb3 inh -476 and ADAM17 inh -9.
Screening O=C(c1cc2c(s1)-c1ccccc1OC2)N1CCN(c2ccccc2)CC1 returned HGIII-sPLA2 inh -7, PLC-gamma1 inh -89, proKLK7 act -5, ADAM10 inh -238, PLCb3 inh -128 and ADAM17 inh -62.
`CN1CCN(c2nc(-c3ccccc3)c3cc(Cl)ccc3n2)CC1` gave HGIII-sPLA2 inh 4, PLC-gamma1 inh -138, proKLK7 act -1, ADAM10 inh -132, PLCb3 inh -160 and ADAM17 inh -44.
`COc1ccc(OCc2cc(C(=O)NCC(C)Oc3cccnc3)no2)c(Cl)c1` (stereo unspecified) gave HGIII-sPLA2 inh -8, PLC-gamma1 inh -4, proKLK7 act 0, ADAM10 inh 2, PLCb3 inh -12 and ADAM17 inh -2.
